Measured values: PubChem BioAssay (NCATS)
Values without a mark were called inactive. For some of these results: Entries with a potency or affinity are not part of this list. Activity calls are given as the source filed them. No rule for the calls is given here.

Experiments:
[1] = Ebola virus entry assay, green fluorescence channel
[2] = Ebola virus entry assay, blue channel fluorescence
[3] = Ebola virus entry assay, ratio channel
[4] = Ebola virus entry assay, green channel fluorescence
[5] = Ebola virus entry assay, reporter ratio channel; Channel type: primary
[6] = Ebola virus entry assay, blue channel (ratio component)
For efficacy in this document: 0% is about no effect.

Row | SMILES | efficacy [1] [%] | outcome [2] | outcome [3] | outcome [4] | outcome [5] | AC50 [2] | AC50 [3] | AC50 [5] | outcome [6]
1 | Cc1cc(=O)oc2cc(O)ccc12 | -26.6 | inactive | inactive | inactive | inactive | – | – | – | –
2 | C[C@H](N)C(=O)N[C@@H](C)C(=O)NC1[C@H]2CN(c3nc4c(cc3F)c(=O)c(C(=O)O)cn4-c3ccc(F)cc3F)C[C@@H]12 (stereo partly specified) | 11 | inactive | inactive | inactive | inactive | – | – | – | –
3 | O=C(Nc1ncc([N+](=O)[O-])s1)c1cccs1 | -37.9 | inactive | inactive | inactive | inactive | – | – | – | –
4 | CC(C)n1nc(-c2cc3cc(O)ccc3[nH]2)c2c(N)ncnc21 | 37.9 | – | – | inactive | – | 2.82 µM (active) | 2.24 µM (active) | 2.24 µM (active) | –
5 | Cc1cccc(Nc2cc(Cl)nc(SCC(=O)O)n2)c1C | 19.8 | inactive | inactive | inactive | inactive | – | – | – | –
6 | CC(C)OC(=O)c1cc2c(OCC(O)CNC(C)(C)C)cccc2[nH]1 (stereo unspecified) | -19.4 | – | – | inactive | – | 28.2 µM (active) | 31.6 µM (active) | 31.6 µM (active) | –
7 | Cc1cc2c(OCC(CNC(C)(C)C)OC(=O)c3ccccc3)cccc2[nH]1 (stereo unspecified) | 15.1 | – | – | inactive | – | 25.1 µM (active) | 28.2 µM (active) | 28.2 µM (active) | –
8 | O=C(O)c1cn(C2CC2)c2cc(Cl)c(F)cc2c1=O | 14.4 | inactive | inactive | inactive | inactive | – | – | – | inactive
9 | Cc1cccc(N(C)C(=S)Oc2ccc3ccccc3c2)c1 | 22.5 | – | – | inactive | – | 25.1 µM (active) | 25.1 µM (active) | 25.1 µM (active) | –
10 | C=CCOc1ccccc1OCC(O)CNC(C)C (stereo unspecified) | -13.2 | – | – | inactive | – | 14.1 µM (active) | 14.1 µM (active) | 14.1 µM (active) | –
11 | CC1(C)OC[C@@H](COC(=O)CCc2ccc(OC[C@@H](O)CNCCNC(=O)N3CCOCC3)cc2)O1 | -15.7 | inactive | inactive | inactive | inactive | – | – | – | inactive
12 | CCOC(=O)c1c(N)sc2c1CCN(Cc1ccccc1)C2 | 21.5 | inactive | inactive | inactive | inactive | – | – | – | –
13 | Clc1ccc(Nc2nnc(Cc3ccncc3)c3ccccc23)cc1 | -25.3 | – | inactive | inactive | – | 15.8 µM (active) | – | 31.6 µM (active) | –
14 | CC(NC(CCc1ccccc1)C(=O)O)C(=O)N1C(=O)N(C)CC1C(=O)O (stereo unspecified) | -14.7 | inactive | inactive | inactive | inactive | – | – | – | inactive
15 | O=C1CC2(CCCC2)CC(=O)N1CCCCN1CCN(c2ncccn2)CC1 | 11.1 | inactive | – | inactive | – | – | 22.4 µM (active) | 22.4 µM (active) | inactive
16 | CC1(C)[C@@H]2CC[C@@]1(C)C(=O)C2 | 9.79 | inactive | inactive | inactive | inactive | – | – | – | inactive
17 | C[C@@H](O)[C@H](N)C(=O)O | -9.88 | inactive | inactive | inactive | inactive | – | – | – | inactive
